Screens from PubChem BioAssay.
Rows were chosen to be rich in hits. Some 15% of all compounds tested hit in one or more screens of this group.
DT40 TDP1 CPT = qHTS for Inhibitors of human tyrosyl-DNA phosphodiesterase 1 (TDP1): qHTS in cells in presence of CPT; chicken DT40 Tdp1-/-;hTDP1 cells + 20 nM CPT, ATP luminescence, 48 h; Potency, µM (top dose mostly 46.2 µM), usual class: inhibitors; 420,000 tested, 12% active; AID 686979, 2013; further: nearly all actives have a fitted effect of over 55% in size
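Chicken DT40 Tdp1-/- cells stably complemented with human TDP1 were seeded at 400 cells/well in medium containing 20 nM camptothecin, exposed to pin-transferred compounds, and grown at 37 °C for at least 48 hr. Viability was read as ATP luminescence.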
ELG1 repair inh = qHTS screen for small molecules that inhibit ELG1-dependent DNA repair in human embryonic kidney (HEK293T) cells expressing luciferase-tagged ELG1; Potency, µM (titrated, usually from 46.1 µM), most hits filed as inhibitors; 330,000 tested, 2.3% active; HEK293T ELG1-luciferase reporter, luminescence, 16 h; DNA damage induced by 5-fluorouridine; further: nearly all actives have a fitted effect of over 55% in size
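Quantitative HTS, concentration-response format. 2,000 cells/well co-treated with 5-fluorouridine and compound, 16 hr in 5% CO2 at 37 °C; ONE-Glo luminescence read after 30 min.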
12-LOX inh = Primary qHTS assay for inhibitors of human arachidonate 12S-lipoxygenase (ALOX12): Round 2; Polyunsaturated fatty acid lipoxygenase ALOX12 (Homo sapiens), P18054; Potency, µM (titrated, usually from 108 µM), hits mostly inhibitors; purified 12hLO, xylenol orange hydroperoxide absorbance; AID 1671190, 2021; 580,000 tested, 1.1% active
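Purified human 12hLO at 150 nM in 25 mM Hepes, 0.01% Triton X-100, pH 7.0, preincubated 15 min at room temperature with compound. Reaction started with 40 uM arachidonic acid, 30 min at room temperature. Hydroperoxide measured by Fe-xylenol orange, 573/405 nm absorbance ratio.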
Gal4-VP16 FLuc = VP16 counterscreen qHTS for inhibitors of ROR gamma transcriptional activity; Drosophila S2 Gal4-VP16 UAS-luciferase, luminescence, 20 h; Potency, µM (doses to about 53.6 µM), most hits filed as inhibitors; 310,000 tested, 3.5% active; AID 2546, 2010;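 further: Gal4-VP16 expression switched on by copper sulfate through the metallothionein promoter; nearly all actives have a fitted effect of over 50% in size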
RORgamma inh = qHTS for inhibitors of ROR gamma transcriptional activity; Nuclear receptor ROR-gamma (Mus musculus), P51450; Drosophila S2 Gal4-RORgamma UAS-luciferase reporter, 20 h; Potency, µM (series often up to 53.6 µM), most hits filed as inhibitors; 310,000 tested, 5.4% active; AID 2551, 2010; further: nearly all actives have a fitted effect of over 60% in size
Target sequence (P51450 whole entry, looked up, the tested form may be a part): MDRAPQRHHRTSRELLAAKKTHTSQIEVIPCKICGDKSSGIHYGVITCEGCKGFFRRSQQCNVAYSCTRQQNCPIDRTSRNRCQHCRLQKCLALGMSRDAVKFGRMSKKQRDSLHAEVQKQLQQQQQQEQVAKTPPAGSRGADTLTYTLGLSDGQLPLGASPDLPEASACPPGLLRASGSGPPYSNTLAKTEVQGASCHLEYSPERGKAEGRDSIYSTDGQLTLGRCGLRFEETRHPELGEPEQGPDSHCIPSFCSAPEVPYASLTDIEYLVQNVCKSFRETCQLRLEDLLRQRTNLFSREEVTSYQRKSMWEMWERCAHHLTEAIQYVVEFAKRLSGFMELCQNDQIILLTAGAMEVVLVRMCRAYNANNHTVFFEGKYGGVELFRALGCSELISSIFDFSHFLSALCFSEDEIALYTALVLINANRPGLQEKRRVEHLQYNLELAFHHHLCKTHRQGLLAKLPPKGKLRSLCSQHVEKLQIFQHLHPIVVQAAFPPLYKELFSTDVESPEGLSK
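In this cell-based reporter format, copper sulfate (700 uM final) drives Gal4–ROR gamma fusion expression from a metallothionein promoter in Drosophila Schneider cells; compounds preincubated 1 hr, reporter read after 20 hr at ambient temperature.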
DT40 TDP1 no CPT = qHTS for Inhibitors of human tyrosyl-DNA phosphodiesterase 1 (TDP1): qHTS in cells in absence of CPT; 420,000 tested, 15% active; DT40 Tdp1-/- hTDP1 cells, no CPT, ATP luminescence, 48 h; Potency, µM (highest dose often 46.2 µM), usual class: inhibitors; AID 686978, 2013; further: nearly all actives have a fitted effect of over 55% in size
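Readout: luminescence from CellTiter-Glo after 30 min in the dark at RT. Cells: DT40 Tdp1-/- with stable hTDP1, 400/well. Exposure: compounds alone, ≥48 hr, 37 °C.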
Numbers stand for hits; i = inactive; ? = inconclusive; nt = not tested or not shown; ! = not active in a repeat; [ ] = remark or other dose. The call rests on the fitted dose curve; in most records, active means well fitted curve in the direction sought with a large enough effect; inconclusive means small, poorly fitted or top-dose-only effect, or another doubt; inactive means no such curve, though single readings can be large; an effect the other way counts as inactive or inconclusive.

SMILES	DT40 TDP1 CPT	ELG1 repair inh	12-LOX inh	Gal4-VP16 FLuc	RORgamma inh	DT40 TDP1 no CPT
COc1ccc(CNC(=O)c2ccc3nc(C)c(N(C)Cc4ccc(NC(C)=O)cc4)n3c2)cc1	13µM	nt	i	nt	nt	16.4µM
O=C(Cn1c(=O)n2ncnc2c2c3c(sc21)CCCC3)c1ccccc1	23.1µM	i	i	i	i	?
O=C(Nc1ccccc1)O[C@@H]1C[C@H]2CCC(=O)N3CC[C@@H](C1)[C@@H]23	?	?	nt	i	i	11µM
O=C(/C=C/c1ccc(/C=C/C(=O)Nc2ccc(C3=NCCN3)cc2)cc1)Nc1ccc(C2=NCCN2)cc1	nt	nt	nt	i	i	nt
O=C(Nc1nc2ccccc2[nH]1)c1ccc(F)c(S(=O)(=O)N2CCOCC2)c1	?	i	i	?	14µM	?
CCN(CC)S(=O)(=O)c1cccc(-c2nc3n(n2)Cc2ccccc2-3)c1	?	i	?	i	i	23µM
Cc1ccc(C(=O)n2c(-c3ccccc3)cnc2SCC(=O)Nc2ccccc2)cc1	i	i	i	i	i	?
Cc1nc(-c2ccncc2)ncc1C(C)NC(=O)C1=NN(C)C(=O)CC1 (stereo not given)	nt	nt	i	nt	nt	nt
COC(=O)C1=CN(Cc2ccc(OC)c(OC)c2)C=C(C(=O)OC)C1c1cccc(F)c1	16µM	?	i	i	?	18µM
CCOC(=O)Cn1c(CN(Cc2ccccc2)Cc2ccccc2)nc2c1c(=O)n(C)c(=O)n2C	20.6µM	?	i	i	i	?
COc1ccccc1CC(=O)NCc1cccs1	nt	nt	i	nt	nt	nt
CCCC(=O)N1CCN(c2ccc(NC(=O)C(C)(C)C)cc2Cl)CC1	21µM	i	i	i	i	?
CSc1nc(NCCOCCO)c2sc3nc(-c4ccco4)c4c(c3c2n1)CCC4	18.4µM	i	?	i	i	16.4µM
Cc1cc(C)nc(NC(=S)Nc2ccccc2)n1	i	i	i	i	i	i
CCOC(=O)[C@]12CCC=C1N(Cc1ccc(Cl)cc1Cl)C(=O)[C@H](CC(=O)NCc1cccs1)C2	?	nt	i	nt	nt	21µM
CCC(=O)N1CCc2cc(S(=O)(=O)CCC(=O)N3CCN(c4cccc(C)c4C)CC3)ccc21	i	nt	i	nt	nt	i
CC1CCC(N2CC(=O)N(C3CCCCC3)C(c3ccc(F)cc3)C2=O)CC1 (stereo not given)	i	nt	i	nt	nt	i
CC1CCCN(C(=O)CNC(=O)c2sc3ccccc3c2Cl)C1 (stereo not given)	i	?	i	nt	nt	?
CCOC(=O)[C@]12CCCC=C1N(Cc1ccco1)C(=O)[C@H](CC(=O)N1CCN(C(=O)c3ccco3)CC1)C2	i	nt	i	nt	nt	i
Cc1onc(-c2c(F)cccc2Cl)c1C(=O)OCC(=O)NCc1ccccc1	?	?	i	nt	nt	?
Cc1cc(C)cc(-n2nnnc2SCC(=O)N(C)c2ccccc2C(=O)NCc2ccco2)c1	nt	nt	i	nt	nt	nt
Cc1ccc(S(=O)(=O)N2CCN(C(=O)[C@H](Cc3ccccc3)NC(=O)c3ccco3)CC2)cc1C	?	i	i	nt	nt	16.4µM
O=C(C[C@H]1C/C=C\CC[C@H](Cc2ccc(F)cc2)C(=O)O[C@H](c2ccccc2)CNC1=O)N[C@H](CO)Cc1ccccc1	13µM	10.3µM	?	nt	nt	13µM
CC(C)c1ccc(NC(=O)C(C)N2CCN(C(=O)c3ccco3)CC2)cc1 (stereo not given)	nt	nt	i	nt	nt	nt
Cc1csc(NC(=O)c2sc3nc(-c4cccs4)ccc3c2N)n1	?	?	nt	i	i	25µM
SMILES	DT40 TDP1 CPT	ELG1 repair inh	12-LOX inh	Gal4-VP16 FLuc	RORgamma inh	DT40 TDP1 no CPT
COc1ccc(C2=NOC3(CCN(C(=O)c4ccc(C(F)(F)F)cc4)C3)C2)cc1 (stereo not given)	nt	nt	i	nt	nt	nt
Cn1c(N/N=C2\CCCc3ccccc32)nc2c1c(=O)n(Cc1ccccc1)c(=O)n2C	23µM	i	i	i	i	?
COC(=O)c1cc(NC(=O)CN(c2ccccc2OC)S(=O)(=O)c2ccccc2)ccc1Cl	?	23.1µM	i	i	i	?
O=C(CCCOc1ccccc1)N1CCN(S(=O)(=O)c2cccs2)CC1	i	i	i	i	?	i
Cc1ccc(N=Nc2c(N)nn3c(C)cc(C)nc23)cc1	?	i	i	?	?	23µM
CC(C)(N)C(=O)N1CCCC(N2CCN(c3cccc(Cl)c3)CC2)C1 (stereo not given)	nt	nt	i	nt	nt	nt
CC1=C(C(=O)NC2CCCCCC2)C2(CCCCCC2)OC1=O	nt	nt	i	nt	nt	nt
CCCCCCSc1ccc(-c2nc3ccccn3c2NCCCC)cc1	23.1µM	i	i	nt	nt	14.6µM
COc1ccc(/C=N/Nc2cc(C)nc3ccccc23)cc1	?	i	i	?	?	?
CCOC(=O)CN(C)Cc1cc(=O)oc2cc(C)c(Cl)cc12	nt	nt	i	nt	nt	nt
CCOc1ccc(CCN2C(=S)N([C@@H](CC(C)C)CN3CCC[C@@H]3CN3C(=S)NC[C@@H]3Cc3ccccc3)C[C@@H]2Cc2ccc(O)cc2)cc1	14.6µM	nt	?	nt	nt	13µM
C/C(=N\Nc1nc(C)cc(-c2ccccc2)n1)c1ccccc1	?	?	i	5.01µM	3.55µM	?
CCOc1ccc(CCNC(=O)C2CCCN(S(=O)(=O)N(C)c3ccc(F)cc3)C2)cc1 (stereo not given)	21µM	nt	i	nt	nt	21µM
Cc1oc(C(O)c2ccccc2)nc1C(=O)N1CCC(n2c(=O)[nH]c3ccccc32)CC1 (stereo not given)	nt	nt	i	nt	nt	nt
Cc1ccc(S(=O)(=O)Nc2cccc(S(=O)(=O)C3CCCC3)c2)c(C)c1	nt	nt	i	nt	nt	nt
